VACV mCherry inh: qHTS for Stage-Specific Inhibitors of Vaccinia Orthopoxvirus: mCherry Reporter Primary qHTS. Vaccinia virus mCherry reporter infection, fluorescence. Potency, µM (highest dose often 36.5 µM), inactives show top-dose activity change, negative = inhibition, most hits filed as inhibitors. 310,000 tested, 0.63% active; calls by dose curve; tested in A549 cells; note: potency is the fitted concentration of half-maximal effect; nearly all actives have a fitted effect of over 35% in size
HCMV inh: qHTS Assay for inhibitors of the human cytomegalovirus (HCMV); HFF cells, HCMV-luciferase reporter, 72 h; active compounds read low; 410,000 tested, 4.5% active; activity change, negative = inhibition, % at 57.5 µM; AID 1259415, 2018; in the data active = activity change below about -60%; inconclusive = no clear call, values can overlap the other calls; inactive = above about -39%
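Screen run at 2 compound doses on HFFs infected with reporter HCMV, MOI 1 PFU/cell. Luciferase activity from cell lysates at 72 h post infection gave inhibition relative to buffer-only and Salinomycin wells.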
FMDV inh: High Throughput Screening for Foot and Mouth Disease Virus Antivirals | FMDV antiviral cell-based qHTS | Potency, µM (series often up to 57.9 µM), without a hit: at the top dose activity change, negative = inhibition, most hits filed as inhibitors | 410,000 tested, 1.2% active; calls by dose curve; tested in HEK293T cells; note: read-out not given here; potency is the fitted concentration of half-maximal effect; nearly all actives have a fitted effect of over 45% in size
Vaccinia Venus: qHTS for Stage-Specific Inhibitors of Vaccinia Orthopoxvirus: Venus Reporter Primary qHTS; Vaccinia virus Venus reporter expression, fluorescence; Potency, µM (titrated, usually from 36.5 µM), inactives show top-dose activity change, negative = inhibition, actives largely listed as inhibitors; 330,000 tested, 0.46% active; AID 720580, 2013; calls by dose curve; tested in A549 cells; note: potency is the fitted concentration of half-maximal effect; nearly all actives have a fitted effect of over 30% in size
HCV inhibitor: qHTS Assay for Inhibitors of Hepatitis C Virus (HCV) | Potency, µM (doses to about 41.8 µM), for inactives: top-dose activity change, negative = inhibition, usual class: inhibitors | Huh7.5.1 HCVcc-Cre infection, luciferase reporter, 44 h | 340,000 tested, 3.4% active; active = well fitted inhibition curve with a large enough effect; inconclusive = small, poorly fitted or top-dose-only effect, or another doubt; inactive = no such curve, though single readings can be large or run the other way; note: potency is the fitted concentration of half-maximal effect
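Seed cells (1,000/well) for 4 h; treat with compound and infect with HCVcc-Cre, moi about 0.5. Incubate 44 h, then detect luciferase activity.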
* marks the source's active call; other numbers are inactive results; i = inactive; ? = inconclusive; · = no result given; [ ] = another dose, or the depositor's remark. Compounds with a hit are over-represented: about 7.3% of the library has one in this group of screens. % is set by controls: 0 for no effect and ±100 for the full control effect.

SMILES	VACV mCherry inh	HCMV inh	FMDV inh	Vaccinia Venus	HCV inhibitor
O=C(Nc1cccc2ncccc12)c1ccc([N+](=O)[O-])o1	?	-99.8*	8.4%	?	25.1µM*
O=C(Nc1ccc(NC(=O)c2ccco2)c(Cl)c1)c1ccccc1	i	17.6	54.3%	?	-29.9%
CCCc1nn2c(=O)cc(COC(=O)c3ccc4c(c3)OCO4)nc2s1	-10.2%	11.0	-1.3%	-7.5%	·
COc1ccc(Nc2ncc(C(=O)N3CCC(C(N)=O)CC3)c3ccccc23)cc1	·	-7.0	14.4%	·	11.9%
Cc1cccc(NC(=O)CSc2ccc(-c3ccccn3)nn2)c1	?	-105.3*	-1.2%	-19.2%	·
COc1ccc(OC)c(Nc2nc(-c3sc(NC(=O)C(C)(C)C)nc3C)cs2)c1	?	?	-26.3%	?	?
O=C(Nc1ccccc1Oc1ccccc1)c1cc([N+](=O)[O-])ccc1Cl	-4.1%	-77.4*	?	-14.6%	?
Cn1c(SCC(=O)NCc2ccccc2)nc2ccccc21	-7.4%	-100.1*	-13.1%	-7.3%	14.2%
CCOc1ccccc1C(=O)Nc1cc(C)ccc1NC(=O)c1ccco1	-13.2%	·	-3.3%	-19.4%	-5.5%
O=C(N/N=C/c1c[nH]c2ccccc12)c1ccccc1	·	32.6	22.9%	·	11.0%
O=C(Nc1ccccc1Cc1ccccc1)c1ccccc1NS(=O)(=O)c1ccc(Cl)s1	?	-103.5*	?	?	?
Cc1ccc(CNC(=O)C2CCN(c3nnc(N4CCCC4=O)s3)CC2)cc1	-11.3%	13.6	-12.1%	-21.2%	15.4%
CCOc1ccccc1N(CC(=O)NCC1CCCO1)C(=O)CNS(=O)(=O)c1ccccc1 (stereo not drawn)	-7.9%	-68.8*	4.5%	-8.2%	-10.5%
Cn1c(SCc2ccc(C(F)(F)F)cc2)nc2c([nH]c3ccccc32)c1=O	-23.8%	52.7	-17.5%	-12.6%	·
CCN1C(=O)[C@@H]2[C@@H](c3ccc(-c4ccc(OC)cc4)cc3)N3CCCC[C@@]3(C(=O)OC)[C@@H]2C1=O	-15.0%	26.1	-2.8%	-12.8%	3.16µM*
COc1ccc(Nc2nc(-c3ccccc3)c3cc(Br)ccc3n2)cc1	-12.9%	-61.2*	7.4%	-11.6%	·
Cc1onc(-c2ccccc2)c1CNS(=O)(=O)c1cccc(Br)c1	-3.1%[7.34 µM]	-73.0*	19.2%	-2.0%[7.34 µM]	-6.4%
C/C(=N/Nc1nc(C)cc(-c2ccccc2)n1)c1ccco1	?	41.7	-0.2%	-17.9%	?
COc1ccc(CC(=O)Nc2cccc(S(=O)(=O)N3CCCC3)c2)cc1OC	·	-85.4*	-27.4%	·	4.47µM*
Cc1nnc(SCC(=O)N2CCC(c3noc4ccc(F)cc34)CC2)s1	·	-69.9*	-22.2%	·	3.6%
Cc1cc(C(=O)NCc2cccnc2)n(-c2ccccc2)n1	i	-8.9	-22.0%	-4.9%	-23.9%
Cc1cn([C@H]2C[C@H](O)[C@@H](/C=C/C(=O)NCCC(c3ccccc3)c3ccccc3)O2)c(=O)[nH]c1=O	15.9%	-22.1	-14.4%	0.9%	·
NC(=S)N/N=C1\CCOc2ccc(F)cc21	1.78µM*	-1.6	-16.3%	0.891µM*	-5.7%
O=C(Nc1ccc2oc(-c3cc(Br)ccc3Cl)nc2c1)c1ccc2ccccc2c1	?	-93.5*	-11.5%	-27.3%	·
Cc1sc2ncnc(SCC(=O)N3CCC(c4noc5ccc(F)cc45)CC3)c2c1C	-7.1%	-0.7	-10.2%	-0.8%	-7.2%
SMILES	VACV mCherry inh	HCMV inh	FMDV inh	Vaccinia Venus	HCV inhibitor
Cc1ccc(S(=O)(=O)N2CCOCC2)cc1C(=O)Nc1ccccc1C(=O)O	-7.2%	-9.3	-6.3%	-13.9%	·
COc1ccc(NC(=O)Nc2ccc3c(c2)C(=O)N([C@H](C)CO)C[C@H](C)[C@H](CN(C)C)OCCCC[C@@H](C)O3)cc1	·	-2.7	·	·	·
COc1ccc(NC(=O)c2c(C)oc3ccc(O)c(CN4CCCCCC4)c23)cc1Cl	?	-94.3*	0.0%	-29.7%	·
Cc1ccc(C)n1-c1nnc(N2CCCC(C(=O)NCc3cccc(Cl)c3)C2)s1 (stereo not drawn)	-19.4%	-8.0	?	-17.7%	·
CC1Cc2ccccc2N1C(=O)CSc1nc2c(c(=O)n(C)c(=O)n2C)n1Cc1ccc(F)cc1 (stereo not drawn)	-21.7%	-105.9*	-12.8%	-7.1%	?
COc1ccc(NC(=O)C2CCCN(S(=O)(=O)c3ccc4c(c3)CCCN4C(C)=O)C2)cc1 (stereo not drawn)	-13.4%	0.0	-12.0%	-24.7%	?
O=S(Cc1ccc(Br)cc1)Cc1nnc(SCc2ccc(Cl)cc2)n1-c1ccccc1 (stereo not drawn)	i	-65.6*	0.0%	?	6.31µM*

Screening results deposited in PubChem by National Center for Advancing Translational Sciences (NCATS).
